# Activity calls are given as the source filed them.
# Columns and labels:
# [1] = tested on: PRMT1 (protein arginine N-methyltransferase 1); experiment: small molecules binding arginine methyltransferase PRMT1 – biochemical, small-molecule microarray, 635 nm fluorescence, primary screen (AID 1088); conditions: higher = more signal;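 also: binding of Prmt1 protein to compounds spotted on small-molecule microarray slides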
# [2] = growth effects on S. cerevisiae YJM789 – YJM789 clinical isolate, OD600, 24 h, basal, primary screen (AID 1089); conditions: higher = more signal, called active from +8 up or from −8 down;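 also: growth of clinical yeast isolate S. cerevisiae YJM 789 seeded 1000 cells per well; test concentration not given here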
# [3] = S. pombe growth modifiers, basal conditions – strain 972, OD600, 24 h, no modulator, primary screen (AID 1090);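 also: basal condition with compound alone and no growth modifier present; test concentration not given here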; conditions: S. pombe 972 growth, higher = more signal, called active from +8 up or from −8 down
# [4] = budding yeast growth modifiers under rapamycin – strain BY4716, OD600, 96 h, primary screen (AID 1091); also: test concentration not given here; conditions: S. cerevisiae BY4716 + rapamycin, higher = more signal, called active from +8 up or from −8 down
# [5] = molecular target: Torsin-1A-interacting protein 2 (Homo sapiens) (UniProt Q8NFQ8); experiment: small molecules binding lysate-expressed LULL1 – cell lysate, human LULL1 lysate, 635/667 nm fluorescence, primary screen (AID 1092); conditions: small-molecule microarray, hLULL1 lysate binding, 635 nm fluorescence; higher = more signal;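 also: probe is lysate of COS7 cells overexpressing human LULL1; score merges per-feature 667 nm fluorescence with signal-to-noise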
# [6] = optical density change of DRC41 E. coli – strain DRC41, OD650, 24 h, E. coli filamentation project, primary screen (AID 1093);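 also: MC1000 strain lacking acrAB efflux and sulA so SOS filamentation is blocked; test concentration not given here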; conditions: E. coli DRC41 growth, higher = more signal, called active from +8 up or from −8 down
# [7] = probe aLefty2 binding to arrayed compounds – biochemical, biotinylated probe, 635/667 nm fluorescence, primary screen (AID 1094); conditions: small-molecule microarray, higher = more signal;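 also: score merges spot fluorescence near 667 nm with spot signal-to-noise ratio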
# [8] = tested on: Noggin (protein binding on small-molecule microarray); experiment: small molecules binding Noggin protein – biochemical, 635/667 nm fluorescence, primary screen (AID 1095); conditions: 635 nm fluorescence, higher = more signal;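 also: score merges 667 nm feature fluorescence with signal to noise over triplicate slides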
# [9] = molecular target: Neurogenic locus notch homolog protein 3 (Homo sapiens) (UniProt Q9UM47); experiment: small molecules binding NOTCH3 protein – biochemical, 635/667 nm fluorescence, primary screen (AID 1096); conditions: small-molecule microarray, 635 nm fluorescence, higher = more signal
# [10] = probe aEGFR binding to arrayed compounds – biochemical, biotinylated probe, 635/667 nm fluorescence, primary screen (AID 1097); conditions: small-molecule microarray, higher = more signal;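 also: probe is a biotinylated anti-EGFR antibody binding compounds printed on slides; score combines fluorescence near 667 nm and signal to noise of each spot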
# [11] = tested on: Plasmodium falciparum Sir2 (PF13_0152, Sir2A); experiment: Plasmodium falciparum Sir2A binding compounds – biochemical, small-molecule microarray, 635 nm fluorescence, primary screen (AID 1098); conditions: fluorescence 635 nm, higher = more signal;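 also: score merges spot fluorescence intensity with its signal-to-noise ratio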
# [12] = probe aDKK1 binding to arrayed compounds – biochemical, biotinylated probe, 635/667 nm fluorescence, primary screen (AID 1099); conditions: small-molecule microarray, higher = more signal;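 also: score merges 667nm spot fluorescence with signal to noise across triplicate slides; reference of the scale not given here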
# [13] = probe aCHRDL2 binding to arrayed compounds – biochemical, biotinylated probe, 635/667 nm fluorescence, primary screen (AID 1100); conditions: small-molecule microarray, higher = more signal
# [14] = change in splice reporter luminescence, either direction, cell-based, HEK293, spliceosome inhibition project, primary screen (AID 1101); conditions: HEK293 splicing luciferase reporter, 24 h, higher = more signal, called active from +8 up or from −8 down;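 also: HEK293 cells carrying a splicing-competent luciferase reporter gene; test concentration not given here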
# [15] = molecular target: Fibroblast growth factor 10 (Homo sapiens) (UniProt O15520); experiment: compounds binding fibroblast growth factor 10 – biochemical, small-molecule microarray, 635 nm fluorescence, primary screen (AID 1102); conditions: FGF10 binding, fluorescence 635 nm, higher = more signal
# [16] = tested on: glycogen synthase kinase-3 (GSK3A per assay name; protocol says GSK3B); experiment: compounds binding glycogen synthase kinase-3 – biochemical, small-molecule microarray, 635 nm fluorescence, GSK3A, primary screen (AID 1103); conditions: fluorescence 635 nm, higher = more signal; also: the record names both GSK3A and GSK3B
# [17] = molecular target: Epidermal growth factor receptor (Homo sapiens) (UniProt P00533); experiment: compounds binding epidermal growth factor receptor – biochemical, small-molecule microarray, 635 nm fluorescence, primary screen (AID 1104); conditions: EGFR binding, higher = more signal;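 also: score merges 667 nm emission intensity with spot signal to noise over triplicate slides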
# [18] = molecular target: Follistatin-related protein 3 (Homo sapiens) (UniProt O95633); experiment: compounds binding follistatin-related protein 3 – biochemical, small-molecule microarray, 635 nm fluorescence, primary screen (AID 1105); conditions: FSTL3 binding, higher = more signal;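 also: score merges emission near 667 nm and signal to noise per printed spot across three slides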
# [19] = molecular target: Dickkopf-related protein 1 (Homo sapiens) (UniProt O94907); experiment: small molecules binding DKK1 protein – biochemical, small-molecule microarray, 635 nm fluorescence scan, primary screen (AID 1106); conditions: higher = more signal;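 also: score merges emission near 667 nm with signal to noise over three replicate slides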
# [20] = tested on: Inhibin beta A chain (activin A); experiment: small molecules binding activin A – biochemical, small-molecule microarray, 635 nm fluorescence scan, primary screen (AID 1107); conditions: INHBA, higher = more signal;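 also: mouse activin A protein probed at 4.33 µg/mL on printed slides; score merges bound-protein fluorescence near 667 nm with spot signal-to-noise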
# Sequence of Epidermal growth factor receptor (Homo sapiens) (P00533 whole entry, looked up): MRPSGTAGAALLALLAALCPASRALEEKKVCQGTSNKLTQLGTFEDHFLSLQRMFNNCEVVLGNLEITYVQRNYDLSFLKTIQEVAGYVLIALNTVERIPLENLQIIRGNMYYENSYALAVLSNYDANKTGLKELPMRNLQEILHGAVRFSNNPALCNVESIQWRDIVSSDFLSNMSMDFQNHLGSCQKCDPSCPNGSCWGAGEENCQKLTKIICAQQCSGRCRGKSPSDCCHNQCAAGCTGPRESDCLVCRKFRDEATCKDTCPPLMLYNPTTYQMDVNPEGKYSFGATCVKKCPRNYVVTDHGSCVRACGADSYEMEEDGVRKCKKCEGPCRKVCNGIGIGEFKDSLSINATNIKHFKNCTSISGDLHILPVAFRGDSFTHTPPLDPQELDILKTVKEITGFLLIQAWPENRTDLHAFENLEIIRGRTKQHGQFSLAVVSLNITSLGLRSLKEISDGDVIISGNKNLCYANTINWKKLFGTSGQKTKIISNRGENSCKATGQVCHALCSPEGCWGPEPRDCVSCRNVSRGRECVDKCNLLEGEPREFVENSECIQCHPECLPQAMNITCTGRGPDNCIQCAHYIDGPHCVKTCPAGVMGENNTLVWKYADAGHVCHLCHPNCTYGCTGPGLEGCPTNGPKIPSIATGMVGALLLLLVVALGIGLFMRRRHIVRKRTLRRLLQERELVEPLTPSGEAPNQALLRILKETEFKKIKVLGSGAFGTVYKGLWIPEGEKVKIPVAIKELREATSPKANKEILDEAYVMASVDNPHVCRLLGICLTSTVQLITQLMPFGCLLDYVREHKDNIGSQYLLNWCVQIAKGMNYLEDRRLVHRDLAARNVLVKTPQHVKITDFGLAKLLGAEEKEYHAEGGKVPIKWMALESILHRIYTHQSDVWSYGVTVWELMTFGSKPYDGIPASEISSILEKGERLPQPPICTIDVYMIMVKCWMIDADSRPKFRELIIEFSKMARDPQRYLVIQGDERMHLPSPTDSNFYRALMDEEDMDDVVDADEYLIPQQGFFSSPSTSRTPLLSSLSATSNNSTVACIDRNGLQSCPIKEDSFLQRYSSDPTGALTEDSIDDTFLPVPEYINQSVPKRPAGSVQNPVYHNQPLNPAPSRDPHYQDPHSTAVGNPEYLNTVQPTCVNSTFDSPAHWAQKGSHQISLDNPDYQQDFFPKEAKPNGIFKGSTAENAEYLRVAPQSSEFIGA
# Sequence of Torsin-1A-interacting protein 2 (Homo sapiens) (Q8NFQ8 whole entry, looked up): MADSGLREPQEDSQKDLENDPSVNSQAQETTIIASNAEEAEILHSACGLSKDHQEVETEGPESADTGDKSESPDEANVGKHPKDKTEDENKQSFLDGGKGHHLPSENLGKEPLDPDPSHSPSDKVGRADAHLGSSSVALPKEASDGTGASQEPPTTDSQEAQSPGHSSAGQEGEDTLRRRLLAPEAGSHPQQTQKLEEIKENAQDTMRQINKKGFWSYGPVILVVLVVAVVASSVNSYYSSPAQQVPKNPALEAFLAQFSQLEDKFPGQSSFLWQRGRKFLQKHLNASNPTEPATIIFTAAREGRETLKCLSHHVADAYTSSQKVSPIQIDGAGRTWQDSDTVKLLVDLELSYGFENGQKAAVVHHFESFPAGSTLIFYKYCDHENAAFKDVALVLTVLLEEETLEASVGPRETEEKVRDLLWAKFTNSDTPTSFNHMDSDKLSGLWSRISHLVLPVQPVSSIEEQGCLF
# Sequence of Fibroblast growth factor 10 (Homo sapiens) (O15520 whole entry, looked up): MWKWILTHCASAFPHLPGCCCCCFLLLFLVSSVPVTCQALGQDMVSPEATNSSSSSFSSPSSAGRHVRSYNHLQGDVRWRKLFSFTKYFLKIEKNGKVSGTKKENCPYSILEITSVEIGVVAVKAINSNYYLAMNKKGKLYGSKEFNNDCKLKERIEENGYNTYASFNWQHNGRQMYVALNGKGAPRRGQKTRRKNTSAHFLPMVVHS
# Sequence of Follistatin-related protein 3 (Homo sapiens) (O95633 whole entry, looked up): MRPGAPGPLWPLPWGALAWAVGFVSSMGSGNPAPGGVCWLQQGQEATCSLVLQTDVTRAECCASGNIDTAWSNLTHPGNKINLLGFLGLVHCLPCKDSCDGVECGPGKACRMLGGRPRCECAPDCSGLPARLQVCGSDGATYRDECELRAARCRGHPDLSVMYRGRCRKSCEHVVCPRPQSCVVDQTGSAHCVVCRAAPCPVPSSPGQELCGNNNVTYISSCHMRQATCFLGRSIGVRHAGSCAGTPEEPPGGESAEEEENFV
# Sequence of Neurogenic locus notch homolog protein 3 (Homo sapiens) (Q9UM47 whole entry, looked up): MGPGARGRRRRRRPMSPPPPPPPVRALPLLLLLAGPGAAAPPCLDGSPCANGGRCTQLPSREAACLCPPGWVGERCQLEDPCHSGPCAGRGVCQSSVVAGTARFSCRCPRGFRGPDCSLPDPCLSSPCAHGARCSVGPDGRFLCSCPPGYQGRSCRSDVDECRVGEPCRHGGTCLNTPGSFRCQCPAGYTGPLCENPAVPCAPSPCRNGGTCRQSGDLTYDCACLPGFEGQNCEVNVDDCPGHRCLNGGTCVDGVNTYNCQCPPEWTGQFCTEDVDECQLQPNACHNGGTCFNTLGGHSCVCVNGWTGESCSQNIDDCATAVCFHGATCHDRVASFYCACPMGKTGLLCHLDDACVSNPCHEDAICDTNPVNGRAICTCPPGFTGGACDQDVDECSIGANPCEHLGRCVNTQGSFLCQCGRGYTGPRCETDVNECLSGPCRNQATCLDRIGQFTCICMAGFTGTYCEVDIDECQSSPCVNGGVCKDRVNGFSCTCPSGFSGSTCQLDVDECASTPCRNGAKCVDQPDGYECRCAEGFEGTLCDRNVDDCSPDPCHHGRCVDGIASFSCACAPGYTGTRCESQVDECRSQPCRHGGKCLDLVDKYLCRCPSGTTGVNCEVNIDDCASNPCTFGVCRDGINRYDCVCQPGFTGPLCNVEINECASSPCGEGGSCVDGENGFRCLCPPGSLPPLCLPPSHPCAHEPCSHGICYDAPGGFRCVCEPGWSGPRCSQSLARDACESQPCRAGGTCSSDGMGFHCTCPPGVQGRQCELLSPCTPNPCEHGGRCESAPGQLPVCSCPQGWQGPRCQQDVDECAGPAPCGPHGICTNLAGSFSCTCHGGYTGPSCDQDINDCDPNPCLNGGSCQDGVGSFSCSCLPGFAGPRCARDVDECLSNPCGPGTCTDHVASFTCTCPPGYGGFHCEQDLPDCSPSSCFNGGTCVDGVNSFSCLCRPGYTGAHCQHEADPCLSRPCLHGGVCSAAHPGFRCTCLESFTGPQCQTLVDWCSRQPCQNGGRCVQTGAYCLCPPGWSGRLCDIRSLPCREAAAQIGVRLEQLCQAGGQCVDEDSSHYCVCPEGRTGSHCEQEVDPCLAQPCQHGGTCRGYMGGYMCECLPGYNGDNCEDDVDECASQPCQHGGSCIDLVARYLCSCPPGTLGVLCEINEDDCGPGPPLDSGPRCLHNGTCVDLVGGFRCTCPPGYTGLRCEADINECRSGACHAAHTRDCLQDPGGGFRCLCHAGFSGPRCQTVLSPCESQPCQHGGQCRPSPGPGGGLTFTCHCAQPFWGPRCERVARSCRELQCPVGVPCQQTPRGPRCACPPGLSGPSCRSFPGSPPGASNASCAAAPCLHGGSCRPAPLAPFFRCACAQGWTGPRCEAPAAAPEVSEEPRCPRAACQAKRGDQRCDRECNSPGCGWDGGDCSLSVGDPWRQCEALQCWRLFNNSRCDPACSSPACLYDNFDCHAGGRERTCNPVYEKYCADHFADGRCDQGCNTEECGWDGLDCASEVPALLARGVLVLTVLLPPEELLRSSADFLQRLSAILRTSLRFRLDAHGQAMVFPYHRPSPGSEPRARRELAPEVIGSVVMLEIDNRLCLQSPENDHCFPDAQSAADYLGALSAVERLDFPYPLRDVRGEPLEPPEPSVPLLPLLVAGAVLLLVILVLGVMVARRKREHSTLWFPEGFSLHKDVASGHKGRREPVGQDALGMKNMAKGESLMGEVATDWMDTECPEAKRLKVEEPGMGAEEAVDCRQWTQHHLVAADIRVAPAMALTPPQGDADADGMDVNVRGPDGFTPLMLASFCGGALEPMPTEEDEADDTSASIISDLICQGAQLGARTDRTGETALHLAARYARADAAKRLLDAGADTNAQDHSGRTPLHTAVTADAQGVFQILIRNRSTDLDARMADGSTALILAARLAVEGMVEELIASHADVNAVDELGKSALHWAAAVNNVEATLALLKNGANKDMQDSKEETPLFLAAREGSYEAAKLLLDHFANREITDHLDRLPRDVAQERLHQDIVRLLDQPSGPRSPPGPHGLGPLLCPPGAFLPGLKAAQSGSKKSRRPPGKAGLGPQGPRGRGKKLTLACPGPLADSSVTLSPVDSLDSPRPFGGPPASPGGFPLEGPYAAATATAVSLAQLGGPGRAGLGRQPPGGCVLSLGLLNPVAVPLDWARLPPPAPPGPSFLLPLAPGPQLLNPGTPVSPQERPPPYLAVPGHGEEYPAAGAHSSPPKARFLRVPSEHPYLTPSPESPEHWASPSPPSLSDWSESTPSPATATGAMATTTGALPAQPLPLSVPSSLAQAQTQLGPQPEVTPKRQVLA
# Sequence of Dickkopf-related protein 1 (Homo sapiens) (O94907 whole entry, looked up): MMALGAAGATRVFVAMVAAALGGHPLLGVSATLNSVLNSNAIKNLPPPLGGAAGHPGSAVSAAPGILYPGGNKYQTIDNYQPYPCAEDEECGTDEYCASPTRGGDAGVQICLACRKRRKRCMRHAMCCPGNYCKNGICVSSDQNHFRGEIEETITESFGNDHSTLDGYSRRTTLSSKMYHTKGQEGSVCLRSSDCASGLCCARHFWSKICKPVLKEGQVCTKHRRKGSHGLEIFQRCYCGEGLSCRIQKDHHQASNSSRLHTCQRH
Structure (SMILES),composite z-score [1],z-score [2],z-score [3],z-score [4],composite z-score [5],z-score [6],composite z-score [7],composite z-score [8],composite z-score [9],composite z-score [10],composite z-score [11],composite z-score [12],composite z-score [13],z-score [14],composite z-score [15],composite z-score [16],composite z-score [17],composite z-score [18],composite z-score [19],composite z-score [20]
COCCCNC(=O)[C@@]1(Cc2ccccc2I)c2ccccc2C(=O)N(Cc2ccccc2Cl)[C@H]1c1ccc(CO)cc1,0.34,-2.1 (inactive),-0.477 (inactive),-0.905 (inactive),2.37,-0.162 (inactive),0.0842,0.323,0.344,-0.0429,0.506,0.0418,-0.261,-0.964 (inactive),-0.0568,0.575,-0.0316,0.3,0.186,0.712
CN(C)CCCCNC(=O)[C@H]1C[C@H]2C(=O)N[C@@H](CCCC[N+](C)(C)C)C(=O)N2[C@H]1c1cccc(OCCO)c1,1.53,-0.359 (inactive),0.276 (inactive),-0.702 (inactive),2.05,0.305 (inactive),-0.204,1.35,0.907,-0.0733,1.57,-0.124,0.15,-0.698 (inactive),0.217,0.571,0.126,0.738,0.797,0.877
[N-]=[N+]=NCc1ccccc1C[C@]1(C(=O)NCCN2CCOCC2)COC(c2ccc(OCCCO)cc2)=N1,1.55,-1.52 (inactive),-2.24 (inactive),-1.66 (inactive),3.08,1.46 (inactive),0.0004,0.516,0.486,-0.0351,1.49,0.297,0.853,-0.995 (inactive),0.396,0.966,-0.553,0.101,-0.36,0.978
COC(=O)C(CC#Cc1ccc2c(c1)[C@]1(C(=O)N2)[C@H](c2ccc(O)cc2)N2[C@H](c3ccccc3)[C@H](c3ccccc3)OC(=O)[C@H]2[C@@H]1C(N)=O)C(=O)OC,-1.37,-0.731 (inactive),-0.55 (inactive),-0.438 (inactive),-0.759,2.23 (inactive),-0.189,-2.58,-1.06,0.162,-0.532,-0.207,0.613,-0.192 (inactive),-1.48,-1.29,-0.856,-1.89,-0.841,-0.611
CN1C(=O)C2C=CC(C(O)c3cccc4ccccc34)N(NC(=O)OC(C)(C)C)C2C1=O (stereo not given),1.25,-1.04 (inactive),-0.397 (inactive),-0.0612 (inactive),2.63,-0.094 (inactive),0.712,-0.773,1.02,0.37,1.37,1.33,1.43,2.35 (inactive),0.373,1.03,-0.0459,0.85,-0.123,0.844
COc1cc(C(O)C2C=CC3C(=O)NC(=O)C3N2Nc2ccc(Cl)cc2Cl)cc(OC)c1OC (stereo not given),1.18,-12.3 (active),-1.57 (inactive),0.27 (inactive),3.27,-0.66 (inactive),0.162,0.049,1.09,0.114,1.18,0.88,1.12,0.734 (inactive),0.746,0.189,-0.0874,1.28,-0.675,1.11
CO[C@H]1O[C@H](CO)[C@@H](OC(=O)Nc2ccc(C(F)(F)F)cc2)[C@H](OC(=O)Nc2ccccc2)[C@H]1OC(=O)Nc1ccccc1,1.53,0.719 (inactive),-0.304 (inactive),5.51 (inactive),3.14,-0.994 (inactive),0.158,0.896,1.04,0.172,1.61,0.995,0.832,-0.624 (inactive),1.33,1.33,0.375,1.2,0.0148,0.0729
O=[N+]([O-])c1ccc(C[n+]2ccc(-c3ccc(CO)cc3)cc2)o1,1.47,-0.612 (inactive),-15.5 (active),0.196 (inactive),1.71,-0.818 (inactive),-0.129,0.526,1.16,-0.0703,1.2,-0.0024,0.192,-0.0885 (inactive),0.527,0.213,0.224,1.45,0.253,1.86
COC(=O)[C@@]1(Cc2ccccc2N=[N+]=[N-])N=C(c2ccc(OCCCO)cc2)O[C@H]1c1ccccc1,1.14,-0.0982 (inactive),-3 (inactive),23 (active),1.21,0.0111 (inactive),-0.0654,0.314,0.94,-0.115,1.34,0.0665,0.87,2.25 (inactive),0.818,-0.253,-0.285,0.666,-0.385,0.575
CN(C)C(=O)[C@@]1(CCS(=O)(=O)c2ccccc2)N=C(c2ccc(OCCCO)cc2)O[C@H]1c1ccccc1CN=[N+]=[N-],1.54,-1.54 (inactive),-0.346 (inactive),0.0194 (inactive),3.79,1.15 (inactive),0.0225,1.66,1.12,0.0316,1.02,0.182,0.286,-0.863 (inactive),1.41,1.36,0.27,0.922,0.52,0.69
